For 35 molecules, Potency results are on record in PubChem BioAssay (NCATS).

Results filed as inconclusive are left out. Where a call stands in place of a potency, no number is given. Calls of active or inactive are those of the source. Calls follow the shape of the dose curve; as a rule, active = well fitted inhibition curve with a large enough effect; inconclusive = small, poorly fitted or top-dose-only effect; inactive = flat fitted curve, though single readings scatter.
Potency is read from the fitted curve at half-maximal effect.

A short description of the test: BET inhibitor-based combinations targeting novel dependencies in MECOM-rearranged (r) AML: AML-194 cell line (AID 2202237; also: nearly all actives have a fitted effect of over 40% in size). To be noted: AML-194 (MECOM-r AML) viability, CellTiter-Glo, 48 h; series mostly up to 46 µM. The gist of the method:
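Each compound was tested at eleven concentrations on cells seeded at 500/well. After two days' incubation, ATP-based luminescence reported viability; responses relative to DMSO and blank wells yielded AUC and cell-line-centred Z-AUC.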
In the case of `CCCc1c(OCCCOc2ccc(OCC(=O)O)cc2)ccc(C(C)=O)c1O`, the Potency result was “inactive”.

`COc1ccc2[nH]cc(CCNC(C)=O)c2c1`: the Potency entry is “inactive”.

Take `CCC(C)N(C)C(=O)c1cc2ccccc2c(-c2ccccc2Cl)n1` (stereo not given): the Potency result is “inactive”.

`O=c1c(O)c(-c2ccc(O)cc2O)oc2cc(O)cc(O)c12`: the Potency result is “inactive”.

With `CC(C)NCC(O)c1ccc(NS(C)(=O)=O)cc1` (stereo not given), the Potency result is “inactive”.

Regarding `COc1ccc(C2CNC(=O)C2)cc1OC1CCCC1` (stereo not given), the Potency result was “inactive”.

`O=C1CCC(N2C(=O)c3ccccc3C2=O)C(=O)N1` (stereo not given): the Potency result was “inactive”.

In the case of `Nc1ncnc2c1ncn2[C@@H]1O[C@H](CO)[C@@H](O)[C@H]1O`, the Potency entry is “inactive”.

Take `Cc1cccc(-c2[nH]ncc2-c2ccc3ncccc3n2)n1`: the Potency result is “inactive”.

With `CCn1cc(C(=O)O)c(=O)c2cc(F)c(N3CCNC(C)C3)c(F)c21` (stereo not given), the Potency entry was “inactive”.

Consider `CNC[C@H](O)c1ccc(O)c(O)c1`, for which the Potency entry was “inactive”.

For the molecule `Nc1nc2c(ncn2COC(CO)CO)c(=O)[nH]1`, the Potency entry was “inactive”.

In the case of `NCCCCCC(=O)O`, the Potency result was “inactive”.

`CC(C)NCC(O)COc1ccc(CCOCC2CC2)cc1` (stereo not given): the Potency result was “inactive”.

Consider `O=C(O)C1CCCN(CCC=C(c2ccccc2)c2ccccc2)C1` (stereo not given), for which the Potency result was “inactive”.

As for `NS(=O)(=O)c1cc2c(cc1Cl)NC=NS2(=O)=O`, the Potency entry was “inactive”.

For the molecule `CCN(CC)CCNC(=O)c1c(C)[nH]c(/C=C2\C(=O)Nc3ccc(F)cc32)c1C`, the Potency was 4.68 µM (active).

Turning to `CCOC(=O)C(C)(C)Oc1ccc(Cl)cc1`, the Potency entry is “inactive”.

`C[C@@H](c1ncncc1F)[C@](O)(Cn1cncn1)c1ccc(F)cc1F`: the Potency entry is “inactive”.

`CN1CCC(=C2c3ccccc3CC(=O)c3sccc32)CC1`: the Potency entry was “inactive”.

`CC12CC3CC(C)(C1)CC(N)(C3)C2`: the Potency entry was “inactive”.

For the molecule `CC(C(=O)O)c1cccc(C(=O)c2ccccc2)c1` (stereo not given), the Potency entry is “inactive”.

Turning to `Nc1nnc(-c2cccc(Cl)c2Cl)c(N)n1`, the Potency result was “inactive”.

As for `CNC[C@H](O)c1cccc(O)c1`, the Potency entry was “inactive”.

Consider `CC(C)(C)NCC(O)c1ccc(O)c(CO)c1` (stereo not given), for which the Potency entry is “inactive”.

Regarding `COC(=O)Nc1nc2ccc(C(=O)c3cccs3)cc2[nH]1`, the Potency is 0.332 µM (active).

Turning to `O=C1N(c2ccccc2)c2ccccc2C1(Cc1ccncc1)Cc1ccncc1`, the Potency entry was “inactive”.

Turning to `Nc1nc2c(ncn2COCCO)c(=O)[nH]1`, the Potency result is “inactive”.

For the molecule `CCCCNc1cc(C(=O)O)cc(S(N)(=O)=O)c1Oc1ccccc1`, the Potency entry was “inactive”.

Take `CCCCS(=N)(=O)CCC(N)C(=O)O` (stereo not given): the Potency result was “inactive”.

Consider `NC(=O)c1ncn([C@@H]2O[C@H](CO)[C@@H](O)[C@H]2O)c1O`, for which the Potency entry is “inactive”.

Turning to `NCCS(=O)(=O)O`, the Potency entry is “inactive”.

`Nc1ncn([C@@H]2O[C@H](CO)[C@@H](O)[C@H]2O)c(=O)n1`: the Potency is 16.6 µM (active).

On to `CN(CCOc1ccc(NS(C)(=O)=O)cc1)CCc1ccc(NS(C)(=O)=O)cc1`, for which the Potency result was “inactive”.

Consider `Cc1cc(Cl)ccc1OCCCC(=O)NO`, for which the Potency is 4.17 µM (active).
